{"source": "PubChem BioAssay (NCI)", "note": "The panel holds about 83,000 compounds, 20% with a hit somewhere; the sample as a whole holds those more often.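 Negative percent growth values reflect cell death: -40 means 40% of the cells present at the start died, and -100 means all died.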 The source made the active and inactive calls."}
{"system": "NCI-H522 lung", "assay": "NCI-60 one-dose screen, 48 h (100 = growth as untreated, 0 = no growth, -100 = all killed)", "settings": "10 µM unless noted", "protocol": "Growth inhibition of the NCI-H522 human Non-Small Cell Lung tumor cell line is measured as a screen for anti-cancer activity. Cells are grown in 96 well plates and exposed to the test compound for 48 hours. Compounds are tested at a single concentration, which is 10^-5 M for most compounds. The reported endpoint is percent growth (GI% or GIPRCNT), where numbers from 0 - 100% represent growth inhibition, and numbers from -100% - 0 represent cell death. For example, a value of 40 represents 60% growth inhibition. A value of 0 means no net growth occurred over the course of the experiment. A value of -40 indicates 40% of cells at the beginning of the experiment died by the end of the experiment. A value of -100 means all cells are dead at the end of the experiment.\nNCI-60 Human Tumor Cell Lines Screen was performed using the standard one-dose NCI protocol, which is described in more detail at https://dtp.cancer.gov/discovery_development/nci-60/default.htm.\nCompounds with GIPRCNT values below 10 were considered active. Activity score was based on GIPRCNT using the following formula: […]\nScore is 0 for GIPRCNT values of 100 or above, 50 for GIPRCNT values of 0, and 100 for GIPRCNT values of -100."}
{"smiles": "C=C(C)[C@@H]1CC[C@]2(C(=O)NCCNCCNC(=O)OC(C)(C)C)CC[C@]3(C)[C@H](CC[C@@H]4[C@@]5(C)CCC(=O)C(C)(C)[C@@H]5CC[C@]43C)[C@@H]12", "growth": "39.9% [100 µM] (inactive)"}
{"smiles": "O=C(NCCCNC(=O)OCc1ccc2cccc(O)c2n1)OCc1ccc2cccc(O)c2n1", "growth": "18.4% (inactive)"}
{"smiles": "CC(C)=CC/C=C(/C)[C@H]1CC[C@]2(C)[C@@H]1CC[C@@H]1[C@@]3(C)CCC(=O)NC(C)(C)[C@@H]3CC[C@]12C", "growth": "-58% [100 µM] (active)"}
{"smiles": "CC(C)[C@H]1CCC2=C3CC[C@]45OC(=O)[C@@]6(CCC(C)(C)C[C@H]64)CC[C@@]5(C)[C@]3(C)CC[C@@]21C", "growth": "55.7% [100 µM] (inactive)"}
{"smiles": "ClC1=C(Cl)C(Cl)=C(Cl)C1=Cc1ccccc1", "growth": "-51.1% (active)"}
{"smiles": "CCOc1cccc2c(NC(C)CCCN(CC)CC)c(C)cnc12", "note": "(stereo not given)", "growth": "94.7% (inactive)"}
{"smiles": "O=C1NC(=O)c2cc([N+](=O)[O-])cc3cccc1c23", "growth": "77.5% (inactive)"}
{"smiles": "CCCCOC(=O)c1c(C)[nH]c(/C=C2\\N=C(c3ccc[nH]3)C=C2OC)c1C", "growth": "-41.3% (active)"}
{"smiles": "O=C(N[C@@H]1CCCc2ccccc21)[C@H](CCC(=O)N1CCN(C2CCCCC2)CC1)N1C(=O)[C@@H](N2C(=O)OC[C@@H]2c2ccccc2)[C@H]1/C=C/c1ccccc1", "growth": "52.3% (inactive)"}
{"smiles": "CC1(C(=O)O)CCC(N)(C(=O)O)C1(C)C", "note": "(stereo not given)", "growth": "97.1% (inactive)"}
{"smiles": "CCCCNC(=O)NS(=O)(=O)Cc1ccccc1", "growth": "102% (inactive)"}
{"smiles": "C[C@@H]1C[C@H]2C(=O)O[C@@H](C)[C@H](NC(=O)[C@H](Cc3cc(F)cc(F)c3)NC(=O)Nc3ccc(Cl)cc3F)C(=O)N3C[C@H](O)C[C@H]3C(=O)N3CCN(C)C[C@H]3C(=O)N[C@@H](C)C(=O)N2C1", "growth": "26.7% (inactive)"}
{"smiles": "C=CCCCCCCCCC(=O)OC(C)C", "growth": "91.7% (inactive)"}
{"smiles": "Cc1cc(C)nc(SCC(=O)Nc2cccc(N=Cc3ccccc3O)c2)n1", "growth": "86.6% (inactive)"}
{"smiles": "Nn1c(Nc2ccc(S(=O)(=O)Nc3ncccn3)cc2)nnc(/C=C/c2c(O)ccc3ccccc23)c1=O", "growth": "98.1% (inactive)"}
{"smiles": "NC(=O)c1cccc(-c2ccc(S(=O)(=O)Nc3ccc4c(c3)N(C(=O)C3CC3)CCC4)cc2)c1", "growth": "7.75% (active)"}
{"smiles": "COCCCNc1nc(NC(=O)c2cc(OC)cc(OC)c2)cc(-c2cccnc2)n1", "growth": "76.5% (inactive)"}
{"smiles": "Nc1nc(Nc2ccccc2)c2ncn(Cc3cc4c(cc3Br)OCO4)c2n1", "growth": "-40.5% (active)"}
{"smiles": "O=C1NC(=O)C(Cc2ccc(OCc3ccc(-c4cc(F)c(F)c(F)c4)cc3)cc2)S1", "note": "(stereo not given)", "growth": "49.5% (inactive)"}
{"smiles": "COCCCNc1nc(NC(=O)c2cc(Br)cc(C(F)(F)F)c2)cc(-c2cccnc2)n1", "growth": "83.6% (inactive)"}
{"smiles": "Nc1nc(N)c2c(n1)NC(c1ccc(F)cc1)C1CCc3ccccc3C1=N2", "note": "(stereo not given)", "growth": "101% (inactive)"}
{"smiles": "CC1Cc2c(ncnc2-n2cnc3ccccc32)N(C)c2ccccc21", "note": "(stereo not given)", "growth": "20% (inactive)"}
{"smiles": "Cc1ccc2c(c1)/C(=N\\N=C/c1cn(C(C)C)c3ccccc13)C(=O)N2", "growth": "14.4% (inactive)"}
{"smiles": "O=C1COCCN1c1ccc(Nc2nc(Cl)nc(N3CCOCC3)n2)cc1", "growth": "68.2% (inactive)"}
{"smiles": "Cc1ccc2c(n1)C(=O)C(Cl)=C(Nc1ccc(N3CCN(C)CC3)cc1)C2=O", "growth": "-63.8% (active)"}
{"smiles": "CC(C)c1ccc(/C=N/N=C(N)N)cc1", "growth": "66.7% (inactive)"}
{"smiles": "C=C(CN=[N+]=[N-])[C@@H]1CC[C@]2(C)[C@H](CC[C@@H]3[C@H]4[C@H]5OC(=O)[C@@]4(CCC5(C)C)CC[C@]32C)[C@@]1(C)CCC#N", "growth": "70.2% [100 µM] (inactive)"}
{"smiles": "O=C1NC(=O)C(Cc2ccccc2)(Cc2ccccc2)N1", "growth": "97.5% (inactive)"}
{"smiles": "CC(=O)Nc1ccc2nc3ccc(NC(C)=O)cc3[n+](-c3ccccc3)c2c1", "growth": "88% (inactive)"}
{"smiles": "C#C[C@]1(O)CC[C@H]2[C@@H]3CC=C4c5nc(N)sc5CC[C@]4(C)[C@H]3CC[C@@]21C", "growth": "56.6% (inactive)"}
{"smiles": "O=c1[nH]c(CN2CCN(c3cccc(Cl)c3)CC2)nc2cc(Cl)ccc12", "growth": "66.6% (inactive)"}
{"smiles": "CCN(CC)c1ccc2cc(NC(=O)OCCNC(=O)CCNC(=O)[C@H](CC(C)C)NC(=O)C(C)(C)NC(=O)C(C)(C)NC(=O)[C@H](CC(C)C)NC(=O)CCNC(=O)C(C)(C)NC(=O)[C@H](CC(C)C)NC(=O)CCNC(=O)[C@@](C)(CC)NC(=O)[C@H](C)NC(=O)CCNC(=O)C(C)(C)NC(=O)[C@H](C)NC(=O)[C@@H]3CCCN3C(=O)[C@@](C)(CC)NC(=O)[C@H](Cc3ccccc3)NC(=O)C3CCCN3C(=O)C(C)(C)NC(=O)C3CCCN3C(=O)C(C)(C)NC(C)=O)c(=O)oc2c1", "note": "(stereo not given in full)", "growth": "-82.3% (active)"}
{"smiles": "CCOC(=O)/C(C#N)=C(\\C)CCc1ccccc1", "growth": "86.1% (inactive)"}
{"smiles": "CCCCCCCCCCCCCCNC(=O)Nc1ccc(Cl)c(Cl)c1", "growth": "-7% (active)"}
{"smiles": "O=C1CC(c2ccc3c(c2)OCO3)Nc2ccccc21", "note": "(stereo not given)", "growth": "19.8% (inactive)"}
{"smiles": "C[C@]12CCc3nc(Nc4ccccc4)sc3C1=CC[C@@H]1[C@@H]2CC[C@]2(C)/C(=N/NC(N)=S)CC[C@@H]12", "growth": "32.5% (inactive)"}
{"smiles": "CC(C)C1=NOC(=O)C1=Cc1cn(-c2cccnc2)nc1-c1ccccc1", "growth": "82.7% (inactive)"}
{"smiles": "C#C[C@]1(O)CC[C@H]2[C@@H]3CC=C4c5nc(Nc6ccccc6[N+](=O)[O-])sc5CC[C@]4(C)[C@H]3CC[C@@]21C", "growth": "73.4% (inactive)"}
{"smiles": "Cc1cc(SC#N)ncn1", "growth": "92.3% (inactive)"}
{"smiles": "O=C(N/N=C1\\c2ccccc2-c2cccc(C(=O)O)c21)c1ccc(O)cc1", "growth": "86.5% (inactive)"}
